Screening data: PubChem, National Center for Advancing Translational Sciences (NCATS)
A selection: hits, their analogues and other compounds. The true share with any hit is near 2.4%.
WRN helicase inh = qHTS for Inhibitors of WRN Helicase; WRN helicase unwinding, fluorescent forked duplex, kinetic; AID 651768, 2012; Potency, µM (doses to about 114 µM), hits mostly inhibitors; actives 0.46% (n = 360,000); Bifunctional 3'-5' exonuclease/ATP-dependent helicase WRN (Homo sapiens), Q14191; also: nearly all actives have a fitted effect of over 55% in size
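Fluorescence dequenching readout, ex 525 nm/em 598 nm, kinetic mode: forked duplex DNA (100 nM final) with adjacent fluorophore and quencher unwound by WRN (20 nM final) with 2 mM ATP. Compound preincubation 15 min, room temperature.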
FEN1 inhibitor = qHTS Assay for the Inhibitors of Human Flap endonuclease 1 (FEN1); P39748; Recombinant FEN1 flap cleavage, fluorescence, 15 min; Potency, µM (top dose mostly 114 µM), usual class: inhibitors; actives 0.35% (n = 390,000); AID 588795, 2011; also: nearly all actives have a fitted effect of over 65% in size
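Nuclease activity of 10 nM FEN1 was measured after 15 min of room-temperature exposure to titrated compounds, by adding 50 nM flap substrate and reading plates at 0 and 15 min.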
POLI inh = qHTS for Inhibitors of Polymerase Iota | DNA polymerase iota (Homo sapiens), Q9UNA4 | Pol iota fluorescent replication assay, 10 min | Potency, µM (doses to about 115 µM), hits mostly inhibitors | actives 1% (n = 390,000) | AID 588590, 2011
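Pol iota at 10 nM preincubated 15 min with compounds at room temperature; reaction started with fluorescent substrate, 50 nM final. Fluorescence read kinetically at 0 and 10 min; buffer-only wells as negative control.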
Pol beta inh = qHTS Assay for Inhibitors of DNA Polymerase Beta. Potency, µM (series often up to 114 µM), most hits filed as inhibitors. Pol beta primer extension/strand displacement, fluorescence kinetic. actives 1.3% (n = 340,000). P06746
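Values derive from four-parameter Hill fits of normalized kinetic data: reads at 0 and 10 min following addition of 50 nM substrate to 10 nM Pol beta preincubated 15 min with compound.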
Pol kappa inh-1 = qHTS for Inhibitors of Polymerase Kappa. DNA polymerase kappa (Homo sapiens), Q9UBT6. actives 0.53% (n = 400,000). purified Pol kappa, fluorescent DNA synthesis assay, 10 min. Potency, µM (titrated, usually from 107 µM), most hits filed as inhibitors. AID 588579, 2011
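10 nM Pol kappa was preincubated with compounds for 15 min at room temperature. Reaction started with 50 nM (final) substrate. Fluorescence read kinetically at 0 and 10 min.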
Pol eta inh-1 = qHTS for Inhibitors of Polymerase Eta | DNA polymerase eta (Homo sapiens), Q9Y253 | recombinant Pol eta, fluorescent DNA replication assay | Potency, µM (series often up to 114 µM), most hits filed as inhibitors | actives 1.2% (n = 390,000) | AID 588591, 2011
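Pol eta at 10 nM preincubated with compounds 15 min at room temperature; reaction started with fluorescent substrate (50 nM final) and read kinetically at 0 and 10 min.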
HEK293 viability = Secondary Assay for Inhibitors of Human Galactokinase (GALK): HEK-293 Cell Viability Assay | HEK-293 viability, ATP luminescence (CellTiter-Glo), 24/48 h | shares compounds with Pol eta inh-1 | actives 10% (n = 170) | Potency, µM (doses to about 46.1 µM), hits mostly inhibitors | AID 2547, 2010
Pol kappa inh-2 = qHTS for Inhibitors of Polymerase Kappa: Confirmatory Assay for Cherry-picked Compounds; shares compounds with Pol eta inh-1; Potency, µM, hits mostly inhibitors; actives 76% (n = 920); purified Pol-kappa, fluorescent strand-displacement substrate; AID 720501, 2013
Pol eta inh-2 = qHTS for Inhibitors of Polymerase Eta: Confirmatory Assay for Cherry-picked Compounds. Potency, µM, usual class: inhibitors. shares compounds with Pol eta inh-1. actives 64% (n = 2,600). Pol eta primer extension, TAMRA/BHQ fluorescence, 10 min
Each line names hits and unclear results; the compound was inactive in the other large screens (follow-up assays come after a bar, where shown). Calls follow the shape of the dose curve; as a rule, active = well fitted curve in the direction sought with a large enough effect; inconclusive = small, poorly fitted or top-dose-only effect, or another doubt; inactive = no such curve, though single readings can be large; an effect the other way counts as inactive or inconclusive.

Cc1ccnc2nc(C(=O)OCC(=O)c3ccc(NC(=O)CC(C)C)cc3)nn12	POLI inh inconclusive, Pol eta inh-1 inconclusive (no result: Pol beta inh)
Oc1ccc(NCc2ccc(OCc3ccccc3Cl)cc2)cc1	POLI inh 18µM, Pol kappa inh-1 inconclusive (no result: WRN helicase inh) | Pol eta inh-2 inconclusive
Cc1cc(=O)c2ccccc2n1CC(=O)NCc1ccccc1	none
O=C(CNc1cc(S(=O)(=O)N2CCOCC2)ccc1N1CCCC1)NCc1ccco1	none
O=C(Cc1cccs1)N/N=C/c1ccco1	Pol eta inh-1 inconclusive
COc1ccc(-n2c(C)c3c(OC)cccc(=O)c3c2C)cc1	Pol eta inh-1 inconclusive
O=C(COC(=O)c1cncc(Br)c1)Nc1nnc(-c2ccccc2)o1	POLI inh inconclusive, Pol kappa inh-1 inconclusive, Pol eta inh-1 39.8µM (no result: Pol beta inh) | Pol eta inh-2 60.1
CC(C)N1C(=O)S/C(=C\c2ccc(-c3ccc(Cl)c(C(=O)O)c3)o2)C1=O	WRN helicase inh inconclusive, FEN1 inhibitor inconclusive, POLI inh inconclusive, Pol kappa inh-1 50.1µM, Pol eta inh-1 8.91µM | Pol eta inh-2 26.9
O=C1/C(=C\c2ccc(O)cc2)SC(=S)N1Cc1ccccc1	POLI inh inconclusive, Pol beta inh inconclusive
CN1/C(=C\C(=O)CSc2nnc(N)s2)C(C)(C)c2ccccc21	none
CN=c1scc(-c2cccs2)n1/N=C/c1ccc(O)c(O)c1O	WRN helicase inh inconclusive, FEN1 inhibitor 35µM, POLI inh inconclusive, Pol beta inh 2.8µM, Pol kappa inh-1 inconclusive, Pol eta inh-1 inconclusive | Pol eta inh-2 76
O=C(O)c1cc(-c2ccc(/C=N/NC(=S)Nc3ccccc3)o2)ccc1Cl	WRN helicase inh inconclusive, POLI inh 35.5µM, Pol beta inh 28.2µM, Pol kappa inh-1 79.4µM, Pol eta inh-1 20µM | Pol kappa inh-2 75.2 | Pol eta inh-2 inconclusive
COc1ccc(C(=O)Nc2ccc(-c3nnc4n3CCCCC4)cc2)cc1OC	POLI inh inconclusive, Pol beta inh 31.6µM, Pol kappa inh-1 inconclusive (no result: WRN helicase inh) | Pol kappa inh-2 16.8
CCCCC1(C)OC(=O)C(=Cc2ccc(-c3ccc(Cl)c(C(=O)O)c3)o2)C(=O)O1 (centres undefined)	WRN helicase inh inconclusive, POLI inh inconclusive, Pol beta inh 15.8µM, Pol kappa inh-1 inconclusive, Pol eta inh-1 20µM | Pol eta inh-2 26.9
Cc1ccc2nc(Cl)c(/C=N/Nc3ccc(C(=O)O)cc3)cc2c1	FEN1 inhibitor 44.7µM, Pol kappa inh-1 inconclusive, Pol eta inh-1 22.4µM | Pol eta inh-2 26.9
Nc1c(C(=O)NCc2ccco2)sc2nc3c(cc12)C(=O)CCC3	WRN helicase inh inconclusive, FEN1 inhibitor inconclusive, POLI inh inconclusive, Pol beta inh 32µM, Pol kappa inh-1 inconclusive, Pol eta inh-1 32µM | Pol eta inh-2 54
Cc1ccc(N2NC(=O)/C(=C/c3ccc(-c4ccc(Cl)c(C(=O)O)c4)o3)C2=O)cc1	WRN helicase inh inconclusive, POLI inh inconclusive, Pol beta inh 31.6µM, Pol kappa inh-1 inconclusive, Pol eta inh-1 22.4µM | Pol eta inh-2 60.1
COc1ccc2ccccc2c1/C=N/NC(=O)c1nnn(-c2nonc2N)c1C(C)C	none
O=C(O)c1cccc(-n2cccc2/C=C2/NC(=O)N(Cc3ccccc3F)C2=O)c1	POLI inh 32µM, Pol beta inh 10µM, Pol kappa inh-1 inconclusive, Pol eta inh-1 20µM | Pol eta inh-2 inconclusive
CCC(=O)N(C1=C(NC(C)C)C(=O)c2ccccc2C1=O)C(C)C	POLI inh inconclusive
O=C(O)c1ccccc1NS(=O)(=O)c1cccc(C(F)(F)F)c1	none
Cc1c(Cl)cnc(NC(=O)COC(=O)c2ccc3c(c2)OCO3)c1Cl	Pol eta inh-1 inconclusive
Cc1ccc(C)c(Cn2nnc3c(=O)[nH]c(C(=O)NCc4ccco4)nc32)c1	WRN helicase inh inconclusive, POLI inh 22.4µM, Pol kappa inh-1 89.1µM, Pol eta inh-1 31.6µM | Pol eta inh-2 75.7
CCOC(=O)c1sc(N=NC2=C(O)CCCC2=O)c(C(=O)OCC)c1C	WRN helicase inh inconclusive, FEN1 inhibitor inconclusive, POLI inh inconclusive, Pol beta inh 8.91µM, Pol kappa inh-1 inconclusive, Pol eta inh-1 79.4µM | Pol eta inh-2 67.5
Cc1ccc(-n2c(SCC(=O)NCc3ccco3)nc3sc(C)c(C)c3c2=O)cc1	none
CCC1S/C(=N/C(=O)NC2CCCCC2)NC1=O (centres undefined)	POLI inh inconclusive
C#CCOCCOCCOCCNc1nc(N2CCN(C(=O)Cn3cc(CCCCN)nn3)CC2)nc(N2CCN(C(=O)[C@H](C)n3cc(CCC(=O)O)nn3)CC2)n1	none (no result: Pol beta inh)
CN(C)C1(CN=Cc2cc(Cl)cc([N+](=O)[O-])c2O)CCCCC1	POLI inh inconclusive, Pol beta inh 14.1µM, Pol kappa inh-1 inconclusive, Pol eta inh-1 inconclusive | Pol eta inh-2 inconclusive
N#Cc1c(NC(=O)c2ccncc2)sc2c1CCC2	WRN helicase inh inconclusive, FEN1 inhibitor inconclusive, POLI inh inconclusive, Pol beta inh 14.1µM, Pol kappa inh-1 inconclusive, Pol eta inh-1 31.6µM | Pol eta inh-2 75.7
Cc1cccc(N=C2NC(=O)/C(=C/C=C/c3ccco3)S2)c1	WRN helicase inh inconclusive, FEN1 inhibitor inconclusive, POLI inh 17.8µM, Pol beta inh 20µM, Pol kappa inh-1 inconclusive, Pol eta inh-1 20µM | Pol eta inh-2 inconclusive
COc1cc(/C=C2\SC(=Nc3ccccc3)N(Cc3ccco3)C2=O)ccc1OC(C)C(=O)O (centres undefined)	none
CC[C@H](C)[C@H](NC(=O)[C@H](Cc1ccc(O)cc1)NC(=O)[C@@H](N)C(C)C)C(=O)N[C@@H](Cc1cnc[nH]1)C(=O)N1CCC[C@H]1C(=O)N[C@@H](Cc1ccccc1)C(=O)O	none
COc1ccc(NC(=O)CN(CC(=O)Nc2ccc(OC)cc2)C(C)(C)CO)cc1	none
COc1ccccc1NC(=O)c1sc2nc(C)c(C(=O)Nc3ccc(C)cc3C)c(-c3ccccc3Cl)c2c1N	none (no result: WRN helicase inh)
CCOc1[nH]c(/N=C/c2ccccc2)c(C#N)c1C#N	POLI inh inconclusive (no result: WRN helicase inh, Pol beta inh, Pol eta inh-1)
COc1ccc(C(CC(=O)N2CCOCC2)c2c(OC)cc(OC)c3c(-c4ccccc4)cc(=O)oc23)cc1 (centres undefined)	POLI inh 71µM, Pol beta inh 35µM, Pol kappa inh-1 inconclusive, Pol eta inh-1 40µM | Pol eta inh-2 inconclusive
